Source: PubChem BioAssay AID485346 (Sanford-Burnham Center for Chemical Genomics, 2010)
About 10,000 (3%) of roughly 330,000 compounds were called active. The full list was thinned out, with actives kept by preference. A number with no mark means an inactive call.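 How the source made its calls: active means inhibition of at least 50% at 8 µM in the primary screen; inactive means the rest.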

The molecules below were run against Protein Mdm4 (Homo sapiens) + E3 ubiquitin-protein ligase Mdm2 (Homo sapiens) (UniProt O15151+Q00987) (assay: disruptors of Mdm2/MdmX RING complex – cell-based, luminescence, split luciferase, SaOS-2, uHTS, primary screen (AID 485346)). Details: SaOS-2 split-luciferase Mdm2/MdmX complementation, at 8 µM, stronger effect = higher value.
Protein Mdm4 (Homo sapiens) + E3 ubiquitin-protein ligase Mdm2 (Homo sapiens), sequence (O15151 whole entry, looked up): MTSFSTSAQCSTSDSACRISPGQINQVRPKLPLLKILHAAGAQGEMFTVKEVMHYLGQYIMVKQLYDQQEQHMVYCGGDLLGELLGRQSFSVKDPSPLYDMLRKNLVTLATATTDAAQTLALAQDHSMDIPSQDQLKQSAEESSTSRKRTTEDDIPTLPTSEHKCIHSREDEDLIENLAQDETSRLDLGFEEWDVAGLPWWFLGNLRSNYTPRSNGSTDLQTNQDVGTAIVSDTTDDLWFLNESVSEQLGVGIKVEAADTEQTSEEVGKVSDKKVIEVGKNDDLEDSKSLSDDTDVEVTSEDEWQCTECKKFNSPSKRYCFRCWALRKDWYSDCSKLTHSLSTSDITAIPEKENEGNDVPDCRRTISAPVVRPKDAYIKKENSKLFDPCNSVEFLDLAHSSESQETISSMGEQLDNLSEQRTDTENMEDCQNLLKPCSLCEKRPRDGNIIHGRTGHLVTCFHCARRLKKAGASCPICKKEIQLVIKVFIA
Protein Mdm4 (Homo sapiens) + E3 ubiquitin-protein ligase Mdm2 (Homo sapiens), sequence (Q00987 whole entry, looked up): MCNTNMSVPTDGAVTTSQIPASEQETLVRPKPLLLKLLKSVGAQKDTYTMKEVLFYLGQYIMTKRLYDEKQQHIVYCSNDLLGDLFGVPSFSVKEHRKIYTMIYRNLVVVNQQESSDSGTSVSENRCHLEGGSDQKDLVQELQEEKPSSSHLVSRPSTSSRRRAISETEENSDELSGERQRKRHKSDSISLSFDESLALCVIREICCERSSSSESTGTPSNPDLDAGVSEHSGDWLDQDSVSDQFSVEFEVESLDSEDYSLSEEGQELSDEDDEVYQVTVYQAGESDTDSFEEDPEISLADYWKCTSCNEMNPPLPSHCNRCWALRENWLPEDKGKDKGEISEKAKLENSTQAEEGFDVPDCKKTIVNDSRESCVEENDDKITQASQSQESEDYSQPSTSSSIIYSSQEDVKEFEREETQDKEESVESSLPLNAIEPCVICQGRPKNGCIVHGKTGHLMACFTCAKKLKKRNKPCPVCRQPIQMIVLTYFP
`CC1=C(C(N)=O)C(c2ccc(Br)cc2)n2ncnc2N1` (stereo unspecified) showed an inhibition of 5.41%.
In the case of `Cc1cc(C(=O)N/N=C\C(Br)=C\c2ccccc2)c(C)o1`, the inhibition is reported as -18.5%.
`Cc1ccc2c(cnn2C(=O)CCC(=O)NC2CCCC2)c1` showed an inhibition of 7.95%.
For `O=C(CCN1C(=O)/C(=C/c2cccs2)SC1=S)NNC(=O)c1cccc(O)c1`, the inhibition was -31.2%.
For `Cc1cc(C(=O)NC2CCCc3c2cnn3-c2cccc(C)c2C)c(C)o1` (stereo unspecified), the inhibition was 68% (active).
Molecule `COc1ccccc1-c1nnc2n1N=C(c1ccc(OC(F)F)c(OCC3CC3)c1)CS2` has an inhibition of 23.3%.
For `Cc1cc(Nc2cccc(C)c2C)n2ncnc2n1`, the inhibition was -28.4%.
`CCOC(=O)N1CCN(C(=O)CSc2nc(=O)n3cccc(C)c3n2)CC1` was tested, and the inhibition was -0.597%.
In the case of `Cc1nnc(NC(=O)C(c2ccccc2)c2ccccc2)s1`, the inhibition is reported as 7.45%.
`CC1(C)C[C@H]2C3=CCC4[C@@]5(C)CC[C@H](O)[C@](C)(CO)C5CC[C@@]4(C)[C@]3(C)C[C@@H](O)[C@@]2(CO)[C@@H](O)[C@@H]1O` (stereo partly specified) gave an inhibition of 17.8%.
`COc1ccc(-c2cn[nH]c2-c2ccc(OC)cc2)cc1` was tested, and the inhibition was 63.5% (active).
In the case of `Cn1c(CCNS(=O)(=O)c2ccc(F)cc2)nnc1SCc1cccnc1`, the inhibition is reported as 13.7%.
Molecule `COc1ccccc1C(=O)COC(=O)CSCC(=O)Nc1cc(C)on1` has an inhibition of 9.62%.
`C=CCC[C@H](Cc1ccc(F)cc1)C(=O)OC[C@@H](Cc1c[nH]c2ccccc12)NC(=O)[C@H](CC=C)CC(=O)N[C@H](CO)Cc1ccccc1` showed an inhibition of 38.1%.
Molecule `CCOC(=O)c1ccc(NC(=O)c2cc(=O)[nH]c3ccccc23)cc1` has an inhibition of 23%.
`CCOC(=O)C1CCN(C(=O)C2CCN(S(=O)(=O)CC)CC2)CC1` gave an inhibition of 12.2%.
`O=C(O)CCn1c(O)c(C=C2N=c3ccccc3=N2)sc1=S` gave an inhibition of -11%.
`Cc1[nH]c(C)c(S(=O)(=O)N2CCN(c3cccc(C(F)(F)F)c3)CC2)c1C(=O)N1CCCC1` was tested, and the inhibition was 14.7%.
In the case of `OCC1(Cc2ccccc2C(F)(F)F)CCN(Cc2cccc3cnccc23)CC1`, the inhibition is reported as -16.9%.
In the case of `CCOc1ccccc1Nc1ccc2nonc2c1[N+](=O)[O-]`, the inhibition is reported as 9.13%.
`CCCN(CCC)C(=S)Nc1cc(C(=O)OC)ccc1C(=O)OC` gave an inhibition of 9.38%.
Work on `COc1ccccc1NC(=O)c1c(Br)cnn1C` yielded an inhibition of -30.1%.
With `Cc1cccc2sc(N(CCCN(C)C)C(=O)CCS(=O)(=O)c3ccccc3)nc12` the inhibition was 98.7% (active).
In the case of `CCN1CCN(CCNC(=O)c2ccc(/C=C3/Sc4ccccc4N(Cc4cccc(C)c4)C3=O)cc2)CC1`, the inhibition is reported as 96.1% (active).
In the case of `O=C(NN1C(=O)C2C(C1=O)C1C=CC2C12CC2)c1ccccc1Cl` (stereo unspecified), the inhibition is reported as 4.22%.
Molecule `Cc1c(C=O)c2ccccc2n1CCOc1ccccc1` has an inhibition of 11.3%.
With `O=C(c1ccc2c(c1)OCO2)N1CCOCC1` the inhibition was 3.71%.
With `CCCCCCSc1ccc([C@@H]2[C@H]3C(=O)N(CC)C(=O)[C@H]3[C@]3(C(=O)OC)CCCCN23)cc1` the inhibition was 29.8%.
In the case of `Cc1cc(C)n(CCNCc2c(C(=O)N3C[C@@H](C)O[C@@H](C)C3)nc3ccc(Cl)cn23)n1`, the inhibition is reported as 6.66%.
`O=C(N/N=C/c1cc2c(cc1Br)OCO2)C1COc2ccccc2O1` (stereo unspecified) showed an inhibition of 3.36%.
`Cc1ccc(-c2nnn(CC(=O)N(Cc3ccco3)C(C(=O)NC(C)(C)C)c3ccncc3)n2)o1` (stereo unspecified) showed an inhibition of -5.12%.
Work on `C=C(C)COc1ccc(-c2ncncc2-c2ccc(OC)cc2)c(O)c1` yielded an inhibition of 29.3%.
In the case of `Cc1cc(NC(=O)CCC(=O)N(CC(=O)NCC2CCCO2)c2ccccc2C)no1` (stereo unspecified), the inhibition is reported as 11.6%.
`CCCc1nc2c(c(=O)c3ccccc3n2C)c(=O)n1C1CCCCCC1` was tested, and the inhibition was 76.1% (active).
In the case of `NNC(=O)c1nnn(-c2nonc2N)c1CN1CCCC1`, the inhibition is reported as 4.39%.
`O=c1[nH]c(CCl)nc2cc(-c3ccc(Cl)cc3)sc12` was tested, and the inhibition was 80.8% (active).
`O=C(CN1C(=O)NC(Cc2c[nH]c3ccccc23)C1=O)Nc1ccccc1C(F)(F)F` (stereo unspecified) showed an inhibition of -9.67%.
In the case of `COc1ccc(NC(=O)NN2CCN(C)CC2)c(OC)c1`, the inhibition is reported as 0.742%.
`CCCCn1c(N)c(N(CCOC)C(=O)CSCC(=O)Nc2cccc(C)c2)c(=O)[nH]c1=O` was tested, and the inhibition was -8.54%.
Work on `C/C(=N\NC(=O)c1ccoc1C)c1ccccc1O` yielded an inhibition of 49.2%.
`CCOC(=O)c1ccc(NC(=O)c2nc[nH]c2C(=O)N[C@@H](CCCCNC(=O)OC(C)(C)C)C(=O)OC(C)(C)C)cc1` was tested, and the inhibition was 53.6% (active).
In the case of `N/C(=N\OC(=O)Cc1ccccc1[N+](=O)[O-])c1ccc(Br)cc1`, the inhibition is reported as -0.461%.
`O=S(=O)(Nc1cccc(Oc2ccc(Cl)cc2)n1)c1ccc(F)cc1` was tested, and the inhibition was 14.1%.
In the case of `COc1ccc(CNC(=O)C2CCCC2)cc1`, the inhibition is reported as 1.84%.
Molecule `O=C(CCNC(=O)c1ccccc1)Nc1nc2ccccc2s1` has an inhibition of -16.2%.
`CCc1ccc(NC(=O)c2ccc(Cn3cc([N+](=O)[O-])cn3)cc2)cc1` gave an inhibition of 7.69%.
`O=C(CSc1ncn[nH]1)N/N=C/c1ccc(F)cc1` showed an inhibition of 1.12%.
`CCN(CC(=O)Nc1c(F)cccc1F)C(=O)c1ccc(-c2ccc(C(C)=O)cc2)o1` gave an inhibition of -16.4%.
`COc1cccc(CC(=O)OCC(=O)NCc2ccc3c(c2)OCO3)c1` was tested, and the inhibition was 1.87%.
For `Cc1ccccc1C(CC(=O)c1cccs1)C(C#N)C#N` (stereo unspecified), the inhibition was 75.4% (active).
For `O=C(CN1CCOc2ccccc21)N1CCC(Cc2ccccc2)CC1`, the inhibition was 25.3%.
With `C[C@@H](NC(=O)OC(C)(C)C)c1nnc(S(=O)(=O)Cc2ccccc2)o1` the inhibition was 53.4% (active).
`CCOc1cc(-c2nc3cc(C)ccn3c2NCC2CCCO2)ccc1O` (stereo unspecified) gave an inhibition of 22.2%.
`CC(C)(Oc1ccc(C2CC2(Cl)Cl)cc1)C(=O)O` (stereo unspecified) gave an inhibition of 26.9%.
For `Cc1occc1-c1nnc(SCC(=O)NC2(C#N)CCCC2)n1C`, the inhibition was 22.7%.
Work on `Cc1cc(C)nc(SCC(=O)N(C)C)n1` yielded an inhibition of -9.55%.
`CCOC(=O)CCCNC(=O)COC(=O)c1cc(Br)c(Br)s1` was tested, and the inhibition was 12%.
With `Cc1cc(S(=O)(=O)N2CCOCC2)ccc1OCC(=O)Nc1cccc(C(F)(F)F)c1` the inhibition was 23.2%.
`O=C1/C(=C\c2ccccc2Cl)SC(=S)N1CCC(=O)N1CCCc2ccccc21` was tested, and the inhibition was 99.5% (active).
`CCC(C)(C(=O)Nc1ccccc1C)N(C(=O)CNC(C)=O)c1ccc(C)cc1` (stereo unspecified) showed an inhibition of -5.46%.
In the case of `COc1cc(/C=C2/SC(=S)N(Cc3ccccc3)C2=O)cc(OC)c1O`, the inhibition is reported as 11.8%.
With `CNC(=S)N/N=C/c1cn(Cc2ccc(C)cc2)c2ccccc12` the inhibition was 42.2%.
`COc1ccc(C(=O)NC(=S)NNC(=O)c2c(-c3ccccc3)noc2C)cc1` gave an inhibition of 14.7%.
`Cc1ccc(S(=O)(=O)c2c(COC(=O)c3cccc(Cl)c3)c(-c3ccccc3)nn2C)cc1` gave an inhibition of 7.27%.
Molecule `Cc1ccc(Nc2nc(CSc3nnc(-c4ccncc4)n3-c3ccccc3C)cs2)cc1` has an inhibition of 38.1%.
In the case of `NS(=O)(=O)c1ccc(N=Nc2c(O)[nH]c3ccc(Br)cc23)cc1`, the inhibition is reported as 53.6% (active).
`CCCCC(O)(CCCC)C(=O)NN(C(=O)CCl)c1ccccc1` was tested, and the inhibition was 87.3% (active).
In the case of `Cc1cc(C)c2c(-c3ccc(F)cc3)c(C#N)c(=O)n(C)c2n1`, the inhibition is reported as 51.8% (active).
With `O=S(=O)(NCCS(=O)(=O)N1CCN(c2ccccc2)CC1)c1ccc(F)cc1` the inhibition was 23.9%.
In the case of `Cc1ccc(S(=O)(=O)N2CCC(N3CCCCCC3)CC2)cc1`, the inhibition is reported as 1.35%.
Molecule `O=C(O)CCCCCNc1ncnc2ccc(Br)cc12` has an inhibition of -1.34%.
For `Cc1ccc(N(Cc2cc3ccccc3[nH]c2=O)C(=O)c2cccs2)cc1`, the inhibition was -12.3%.
Work on `C=CCNCCCCOc1ccccc1` yielded an inhibition of -9.48%.
In the case of `O=C1c2ccccc2[C@@H]2C[C@@H](O)[C@H](Nc3ccccc3Cl)CCN12`, the inhibition is reported as 22.5%.
In the case of `CCCOc1ccc(C2NC(=O)NC(c3ccccc3)=C2C(C)=O)cc1OCC` (stereo unspecified), the inhibition is reported as 14.8%.
For `Cc1ccccc1NC(=O)CN1C(=O)N/C(=C\c2cccn2-c2cccc(C(=O)O)c2)C1=O`, the inhibition was 11.8%.
`COc1ccc(N=C2SC(C(=O)Nc3ccc(F)cc3)CC(=O)N2C)cc1` (stereo unspecified) gave an inhibition of 15%.
With `O=C(C1CCN(C2CCN(Cc3ccc4cc(F)ccc4n3)CC2)CC1)N1CCCC1` the inhibition was 6.09%.
For `COc1ccc(CCNC(=O)COC(=O)c2cnc(Cl)c(Cl)c2)cc1`, the inhibition was -24.9%.
`CCOC(=O)N1CCN(Cc2nc3ccc([N+](=O)[O-])cc3c(=O)n2-c2cccc(OC)c2)CC1` gave an inhibition of 16.7%.
For `COc1ccc(-c2nn(C)c(=O)c3ccccc23)cc1NC(=O)COc1ccccc1`, the inhibition was 70.8% (active).
`O=C(c1ccncc1)N1CCN(S(=O)(=O)c2cccc([N+](=O)[O-])c2)CC1` was tested, and the inhibition was -3.71%.
With `C=CCN(CC=C)C(=O)CN1C(=O)c2ccccc2C1=O` the inhibition was 11.2%.
`CCOc1ncccc1C(=O)Nc1ccc(S(=O)(=O)Nc2nc(C)cc(C)n2)cc1` gave an inhibition of -16.7%.
For `N#Cc1c(N)nc2c3c(sc(=N)c2c1N)NC(=O)CC3c1ccccc1Cl` (stereo unspecified), the inhibition was 68.7% (active).
For `COc1ccc(Cc2nnc(N/N=C/c3ccccc3O)[nH]c2=O)cc1OC`, the inhibition was 66.5% (active).
Molecule `CC1CCN(C(=O)/C(=C\c2ccccc2F)NC(=O)c2ccccc2)CC1` has an inhibition of 8.33%.
In the case of `Fc1ccccc1/C=C1\CCCC2=C1Nc1ncnn1C2c1ccccc1F` (stereo unspecified), the inhibition is reported as 98.8% (active).
In the case of `C=CCC[C@@H](Cc1ccc(F)cc1)C(=O)O[C@H](CNC(=O)[C@H](CC=C)CC(=O)N(CCO)Cc1ccccc1)c1ccccc1`, the inhibition is reported as 66.9% (active).
With `CC(=O)Nc1ccc(S(=O)(=O)Nc2ccc(N3CCCCC3)cc2)cc1` the inhibition was 55% (active).
For `CN1CCc2ccccc2C1Cc1ccccc1NC(=O)c1sc2ccccc2c1Cl` (stereo unspecified), the inhibition was 12.4%.
